We go through 32 molecules from PubChem BioAssay AID743446 (Broad Institute, 2014).

The structures appear in SMILES notation. Potency and affinity values are given separately. A number with no mark means an inactive call. No rule for the calls is given here.

A short description of this assay: HEK293 cell cytotoxicity, dose response, cytotoxicity control, plate reader, cherry-picked samples (AID 743446). The note with it: hits give low values; at 26 µM unless noted.
Take `COc1ccc(-c2cc3nc(NCC4CCCCC4)n(C)c(=O)c3s2)cc1OC`: the max activity was 41.6% [at 1.6 µM].
Consider `COc1ccc2c3c([nH]c2c1)[C@H](CO)N(C(C)=O)CC31CCN(C(=O)CN2CCOCC2)CC1`, for which the max activity was 11.8% [at 0.38 µM].
With `O=C(CN1C(=O)c2ccccc2S1(=O)=O)c1ccccc1F`, the max activity is 74.6%.
Under `O=C(Nc1nc2ccccc2[nH]1)c1ccc(Cl)cc1` stands 71.5% [at 0.8 µM]; under `CN(C)c1ccc(NC(=O)c2cnsn2)cc1`, -9.61% [at 12 µM].
The value for `Cc1ccc(-c2csc(Nc3ccccn3)n2)cc1` was -11.1%; that for `Cc1noc(C)c1S(=O)(=O)Nc1cccc2c1O[C@H](CN(C)C(=O)Nc1ccc(F)cc1)[C@H](C)CN([C@H](C)CO)C2=O` was -6.26%.
Under `C[C@H](CO)N1C[C@H](C)[C@H](CN(C)C(=O)Nc2ccc(F)cc2)OCCCC[C@H](C)Oc2ccc(NC(=O)Nc3ccc(F)cc3)cc2C1=O` stands 17% [at 1.5 µM]; under `Cc1ccc(-n2nnc(-c3nccn3C)n2)cc1`, -39%; under `C[C@@H]1CN([C@@H](C)CO)C(=O)c2cccc(NC(=O)Nc3ccc(C(F)(F)F)cc3)c2O[C@H]1CN(C)C(=O)Nc1cccc2ccccc12`, 14.8% [at 6 µM].
For the molecule `Cc1cc(C)c(C)c(S(=O)(=O)N2CCN(c3ncnc4ccccc34)CC2)c1C`, the max activity was 62% [at 1.6 µM].
The value for `CC(=O)Nc1ccc(S(=O)(=O)c2ccnc3cc(Cl)ccc23)cc1` was -26.3% [at 12 µM]; that for `Cc1ccccc1-c1ccc([C@H]2[C@@H](CO)N3CCCCN(S(=O)(=O)c4ccc(F)cc4)C[C@@H]23)cc1` was -101%; that for `COc1cccc(-c2cc(C(=O)Nc3cccc(O)c3)no2)c1` was -7.14%.
Consider `CC(C)N(C(=O)Nc1ccc2nsnc2c1)C(C)C`, for which the max activity is 12.5%.
Under `CO[C@@H]1CN(C)C(=O)c2ccc(NC(=O)C3CC3)cc2OC[C@@H](C)NC[C@@H]1C` stands 12% [at 3 µM]; under `COc1cc(SC)ccc1C(=O)Nc1ccc(Cl)cn1`, 19.7% [at 3 µM].
Consider `Cc1cc(C(=O)COC(=O)c2ccccc2O)c(C)n1CC1CCCO1` (configuration not stated), for which the max activity is -7.06% [at 6 µM].
`Cc1ccnc(N2C(=O)c3ccccc3C2Nc2ccc3c(c2)OCCO3)c1` (configuration not stated): the max activity was 25.2% [at 0.05 µM].
Under `C[C@H](CO)N1C[C@H](C)[C@H](CN(C)C(=O)Nc2ccccc2)OCCCC[C@H](C)Oc2ccc(NC(=O)C3CCCCC3)cc2C1=O` stands 9.5% [at 3 µM].
The value for `CCCC(=O)N1CCCC(c2cc(C(=O)Nc3ccccc3)no2)C1` (configuration not stated) was -23.2% [at 0.05 µM].
For the molecule `O=C(NCCc1ccccc1)c1ccc2c(c1)OCO2`, the max activity was 21.8% [at 12 µM].
The value for `CC(=O)c1ccc(NC(=O)c2noc3c2CCC3)cc1` was 12.6% [at 0.1 µM]; that for `C[C@@H]1CN([C@@H](C)CO)S(=O)(=O)c2ccc(C3=CCCC3)cc2O[C@H]1CN(C)C(=O)c1ccccc1` was 11.7% [at 0.1 µM].
With `C[C@H](CO)N1C[C@H](C)[C@H](CN(C)C(=O)Nc2ccccc2)OCCCC[C@H](C)Oc2ccc(NC(=O)CCC(F)(F)F)cc2C1=O`, the max activity was -24.3% [at 0.195 µM].
With `COCC#Cc1ccc2c(c1)O[C@H](CN(C)S(=O)(=O)c1cccc(F)c1)[C@@H](C)CN([C@H](C)CO)S2(=O)=O`, the max activity was 14.5% [at 0.195 µM].
Under `CC(C)c1nnc(NC(=O)c2ccc3c(c2)OCO3)s1` stands 30.9% [at 0.38 µM]; under `COCCn1c(C)cc(C(=O)CSc2nnc3ccccn23)c1C`, -15% [at 6 µM]; under `N#C[C@@H]1[C@H](c2ccc(C#CC3CCCCC3)cc2)[C@@H](CO)N1S(=O)(=O)c1ccccc1`, 39.8% [at 12 µM].
In the case of `COc1ccccc1N/C=C/c1onc(C)c1[N+](=O)[O-]`, the max activity is -8.08% [at 0.8 µM].
Under `COc1ccc2[nH]c3c(c2c1)CCN1C(=O)N([C@@H](C)C(=O)NCc2ccc(C)cc2)C(=O)[C@]31C` stands -9.06% [at 6 µM].
Take `O=C(c1cc(-c2ccc(Cl)cc2Cl)on1)N1CCOCC1`: the max activity is 14.9% [at 0.05 µM].
